About 5,700 (2.6%) of roughly 220,000 compounds were called active. A call without a number means that no potency is given here. About 18% were inconclusive and are not listed. Calls follow the shape of the dose curve; as a rule, active = well fitted inhibition curve with a large enough effect; inconclusive = small, poorly fitted or top-dose-only effect; inactive = no such curve, though single readings can be large or run the other way. For the sample, actives were picked, then their nearest neighbours and some compounds at random.
Target: Lysine-specific demethylase 5B (Homo sapiens) (UniProt Q9UGL1)
Sequence (Q9UGL1 whole entry, looked up): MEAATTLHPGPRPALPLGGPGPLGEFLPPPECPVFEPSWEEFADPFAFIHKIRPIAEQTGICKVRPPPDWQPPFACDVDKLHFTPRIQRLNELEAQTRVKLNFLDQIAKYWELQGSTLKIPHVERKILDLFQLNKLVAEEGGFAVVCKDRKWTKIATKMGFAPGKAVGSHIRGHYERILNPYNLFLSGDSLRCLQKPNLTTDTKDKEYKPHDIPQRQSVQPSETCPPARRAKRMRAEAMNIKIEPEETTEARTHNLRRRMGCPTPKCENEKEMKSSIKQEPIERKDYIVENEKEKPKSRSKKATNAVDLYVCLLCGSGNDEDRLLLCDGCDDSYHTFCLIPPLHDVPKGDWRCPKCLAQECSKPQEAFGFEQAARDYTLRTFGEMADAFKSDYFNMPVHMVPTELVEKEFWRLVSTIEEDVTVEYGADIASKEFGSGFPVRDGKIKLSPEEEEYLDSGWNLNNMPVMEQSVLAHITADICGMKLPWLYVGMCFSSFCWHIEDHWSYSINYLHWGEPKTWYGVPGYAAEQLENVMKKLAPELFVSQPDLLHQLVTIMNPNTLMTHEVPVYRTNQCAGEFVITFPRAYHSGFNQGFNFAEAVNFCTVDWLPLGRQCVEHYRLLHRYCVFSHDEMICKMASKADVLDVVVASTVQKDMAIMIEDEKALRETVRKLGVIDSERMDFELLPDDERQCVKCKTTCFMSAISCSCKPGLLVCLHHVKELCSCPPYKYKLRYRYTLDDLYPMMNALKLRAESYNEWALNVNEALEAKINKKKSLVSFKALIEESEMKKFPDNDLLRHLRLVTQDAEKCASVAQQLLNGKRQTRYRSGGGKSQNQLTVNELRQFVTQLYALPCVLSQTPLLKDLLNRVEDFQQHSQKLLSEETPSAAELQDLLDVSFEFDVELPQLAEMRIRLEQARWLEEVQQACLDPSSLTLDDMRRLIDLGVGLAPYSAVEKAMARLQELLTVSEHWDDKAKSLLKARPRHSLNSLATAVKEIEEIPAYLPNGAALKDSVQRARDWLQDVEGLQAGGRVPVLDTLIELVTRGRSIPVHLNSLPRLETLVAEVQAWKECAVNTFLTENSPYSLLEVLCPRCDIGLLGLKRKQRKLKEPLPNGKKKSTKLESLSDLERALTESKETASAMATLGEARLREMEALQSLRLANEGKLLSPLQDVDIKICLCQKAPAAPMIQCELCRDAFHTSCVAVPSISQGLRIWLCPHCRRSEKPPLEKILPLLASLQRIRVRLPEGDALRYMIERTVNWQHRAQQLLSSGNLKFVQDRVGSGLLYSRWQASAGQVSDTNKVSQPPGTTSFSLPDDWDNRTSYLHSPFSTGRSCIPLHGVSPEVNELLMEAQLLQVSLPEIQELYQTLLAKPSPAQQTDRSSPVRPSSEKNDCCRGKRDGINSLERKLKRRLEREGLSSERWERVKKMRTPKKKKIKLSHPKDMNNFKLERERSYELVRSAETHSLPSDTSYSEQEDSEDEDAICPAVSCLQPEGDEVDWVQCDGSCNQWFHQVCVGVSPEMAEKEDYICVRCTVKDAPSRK
Assay: Primary screen for KDM5B Histone Demethylases FDH-coupled qHTS; also: nearly all actives have a fitted effect of over 70% in size
Details: FDH-coupled NADH fluorescence (FDH is formaldehyde dehydrogenase); series mostly up to 57.7 µM
How it was run: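 Measured: NADH fluorescence change, 30 min, RT. System: KDM5BΔAP 200 nM final, H3K4me3 peptide, α-KG, Fe(II), ascorbate, NAD⁺ plus FDH, pH 7.5 HEPES. Compounds: titrated, 10 min pre-incubation with enzyme.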
Potency is read from the fitted curve at half-maximal effect.

| Structure (SMILES) | Potency |
| --- | --- |
| COc1ccc(-c2[nH]ncc2CN2CCCC(C(=O)NCc3ccccc3)CCNC(=O)CC2)cc1 (stereo unspecified) | inactive |
| Cc1nnc(-c2cc(-c3ccccc3)ccn2)n1CCc1ccccc1 | inactive |
| COC(=O)[C@@H]1C[C@@H](NC(=O)c2ccc(-c3nnn(C)n3)cc2)CN1C | inactive |
| COC(=O)[C@H](C)NC(=O)C12CC3CC(CC(C3)C1)C2 | inactive |
| CC(C)(C)OC(=O)N1CCN(C(=O)c2cc(-c3ccncc3)nc3ccccc23)CC1 | inactive |
| O=C(CC(NC(=O)c1ccccc1)c1ccccc1)NCc1cccs1 (stereo unspecified) | inactive |
| CC(C)(CC(=O)O)CC(=O)N[C@H]1CO[C@H]2[C@@H]1OC[C@@H]2Nc1nccc(-c2ccc3c(c2)OCO3)n1 | 28.2 µM (active) |
| CC1CCN(c2ccc(NC(=O)Cn3c(-c4cscn4)nc4ccccc43)cc2)CC1 | inactive |
| COC(=O)[C@H](Cc1ccc(OC)cc1)NC(=O)[C@@H]1CN(C(=O)c2cccc(F)c2)CCN1C(=O)c1cccc(F)c1 | inactive |
| Cc1noc(C)c1COc1ccc(C(=O)NCCOc2ccccc2)cc1 | inactive |
| O=c1cc(-c2ccccn2)oc2c(-c3ccccc3F)nccc12 | 17.8 µM (active) |
| CN(C)Cc1cn2c(=O)n(C)cc(-c3cccc(OCc4ccccc4)c3)c2n1 | inactive |
| FC(F)(F)c1cccc(-c2cc(C3=CCOCC3)c3cncn3c2)c1 | 35.5 µM (active) |
| N#CC1CCN(C(=O)c2nc(-c3ccc(Cl)cc3)c3ccccn23)CC1 | 25.1 µM (active) |
| COC(=O)c1ccc(COC(=O)c2ccc(N3CCOCC3)nc2)cc1 | inactive |
| COc1ccc(S(=O)(=O)NCCOc2ccccc2)cc1F | inactive |
| COc1ccccc1-c1noc(COC(=O)c2ccc3c(c2)NC(=O)CS3)n1 | inactive |
| COc1cccc(-c2cc(C3CCN(C(=O)Nc4ccccc4C)CC3)[nH]n2)c1 | inactive |
| O=C(Nc1ccc(-n2cccn2)cc1)C1CCN(Cc2ccsc2)CC1 | inactive |
| COc1ccccc1NC(=O)C1c2ccccc2C(=O)N(CC(C)C)C12CCCC2 (stereo unspecified) | inactive |
| CN(Cc1ccc(F)cc1)C(=O)NCc1ccccn1 | inactive |
| O=C(CCc1ncc(-c2ccccc2)o1)Nc1nc2ccccc2s1 | inactive |

| Structure (SMILES) | Potency |
| --- | --- |
| O=C(O)c1cccc(NC(NC(=O)c2cccs2)C(=O)c2ccccc2)c1 (stereo unspecified) | inactive |
| Cn1c(CN2CCOCC2)nnc1C1CCN(c2ncccc2C#N)CC1 | 31.6 µM (active) |
| CSc1ncc(C(=O)Nc2ccc(Cl)cc2)c(C(F)(F)F)n1 | inactive |
| CN(C)CCNC(=O)C[C@@H]1c2nc(NC(=O)c3ccc(C(C)(C)C)cc3)sc2C[C@@H]2[C@](C)(CO)[C@H](O)CC[C@]21C | inactive |
| Cc1cc(=O)oc2c(C)c(OC(=O)CN3C(=O)NC4(CCCC4)C3=O)ccc12 | inactive |
| CC(C)CC(=O)N1CCCN(c2nnc3ccccn23)CC1 | 25.1 µM (active) |
| CN(Cc1cccs1)C(=O)Cc1c[nH]c2ccccc12 | inactive |
| CC(C)(C)c1cc(NC(=O)Nc2cc(Cl)cc(Cl)c2)no1 | inactive |
| CC(C)NC(=O)NC(=O)CSc1nc(-c2ccco2)nc2ccccc12 | inactive |
| COc1ccc(NC(=O)C2(C)CN(C)Cc3ccc(Nc4cccc(OC)c4)nc32)cc1 (stereo unspecified) | 14.1 µM (active) |
| CC1CCCCN1CCNC(=O)c1cc2c(s1)-c1ccccc1OC2 (stereo unspecified) | inactive |
| Fc1ccc(CNC[C@H]2Cn3c(-c4ccc5c(c4)OCCO5)cnc3CO2)cc1 | inactive |
| O=C(CSc1ncnc2sccc12)c1ccc2c(c1)OCCCO2 | inactive |
| Cc1nc(-c2cn(C3CCCN(C(=O)c4cccs4)C3)nn2)no1 (stereo unspecified) | inactive |
| Cc1cn2nc(C(=O)Nc3cccc(F)c3)cc2c(N(C)Cc2ccccc2)n1 | inactive |
| COc1ccccc1C(=O)N1CCc2c(nc3cc(-c4ccccc4Cl)[nH]n3c2=O)C1 | 22.4 µM (active) |
| O=[N+]([O-])c1ccccc1CN1C[C@H](O)C[C@H]1c1nc(-c2ccc(F)cc2)no1 | 25.1 µM (active) |
| COCCOc1ncccc1-c1noc([C@@H]2CCCN2CC(C)(C)C)n1 | inactive |
| Cc1cn2nc(C(=O)NCC(C)c3ccccc3)cc2c(N2CCCC2)n1 (stereo unspecified) | inactive |
| CC(C)(Oc1nn(CCOc2ccccc2)c2ccccc12)C(=O)NCCCn1ccnc1 | inactive |
| O=S(=O)(c1cccs1)N1CCn2cccc2C1c1ccccc1F (stereo unspecified) | inactive |
| Cc1ccc(C2=NC3(CCN(C(=O)c4ccc(C#N)cc4)CC3)ON2)cc1 | inactive |

| Structure (SMILES) | Potency |
| --- | --- |
| Cc1cc(Br)c(S(=O)(=O)NCCO)cc1C | inactive |
| Cn1nc(C(=O)Nc2nc(-c3cc(F)ccc3F)cs2)c2ccccc2c1=O | inactive |
| COCC1CN(C(C)=O)CC12CCN(C(=O)NCc1cccc(OC)c1)CC2 (stereo unspecified) | inactive |
| COc1ccc(NC(=O)c2c(Cl)cccc2Cl)cc1 | inactive |
| COc1ccc(CNC(=O)N[C@@H]2CN(c3ccncn3)C[C@H]2CN(C)C)cc1 | inactive |
| Cc1ccc(C)c2c(=O)cc(CN3CCN(CCn4cncn4)CC3)[nH]c12 | 25.1 µM (active) |
| Cn1cc(-c2cnc3n[nH]c(-c4ccccc4)c3n2)cn1 | 35.5 µM (active) |
| O=C1c2cc(N3CCOCC3)nc(-c3cccnc3)c2CN1C1COC1 | 31.6 µM (active) |
| O=C(c1ccc2[nH]ccc2c1)N1CCN(S(=O)(=O)c2cccc3nonc23)CC1 | inactive |
| COc1ccc(C(C)=O)cc1CSCc1coc(-c2ccc(C)cc2)n1 | inactive |
| Cc1ccc(C(=O)N2CCN(c3oc(C4CC4)nc3C#N)CC2)c(C)c1 | inactive |
| O=C(c1ccc2cc[nH]c2c1)N1CCC2(CC1)N=C(c1ccc(Cl)cc1)NO2 | 28.2 µM (active) |
| O=C(NCCc1noc(-c2ccccc2)n1)C1CC1 | inactive |
| CCOC(=O)c1ccc(NC(=O)Cn2c(=O)cc(C)c3c(C)nn(-c4cccc(F)c4)c32)cc1 | inactive |
| NC(=O)c1ccc(OC2CCN(C(=O)c3ccc(F)cc3)CC2)nc1 | inactive |
| Cc1ccc(OCC(O)Cn2cnc3sccc3c2=O)c(C)c1 (stereo unspecified) | inactive |
| Cc1ccc(CN2CCNC(=O)C2CC(=O)NC2(CO)CCCC2)cc1 (stereo unspecified) | inactive |
| COc1cc(F)ccc1-c1ccnc2nc(C(C)C)nn12 | 28.2 µM (active) |
| O=S(=O)(c1ccccc1Cl)N1CCN(C/C=C/c2ccccc2)CC1 | inactive |
| CCC(C)c1ccc(-n2c(SCC(=O)N3CCC3)nc3ccccc3c2=O)cc1 (stereo unspecified) | inactive |
| CCOc1c(OC)cccc1-c1nc2ccc(-c3ccc(OC)c(OC)c3OC)cc2o1 | 12.6 µM (active) |
| O=C(CCc1ncc(-c2ccc(F)cc2)o1)NC1CCN(Cc2ccccc2)C1 (stereo unspecified) | inactive |

| Structure (SMILES) | Potency |
| --- | --- |
| COc1ccc(C(=O)NCc2nnc3ccc(-c4ccc(C)cc4)nn23)cc1F | 28.2 µM (active) |
| CCCc1nnc2sc(-c3ccc4c(c3)OCCO4)nn12 | inactive |
| O=C1c2cnc(-c3ccccc3)nc2OCCN1c1ccccc1 | inactive |
| CCOc1cc(C2CC(=O)NC(SCC(=O)OC)=C2C#N)ccc1O (stereo unspecified) | inactive |
| Cc1ccc2c(C(=O)O)cc(NC(=O)C(C)C)cc2n1 | 20 µM (active) |
| Cc1cc(C)c2nc(SCC(=O)NC(=O)NC(C)(C)C)cc(C)c2c1 | inactive |
| O=C1CC(c2ccc(C(F)(F)F)cc2)c2sc(C(=O)O)c(-c3ccccc3)c2N1 (stereo unspecified) | inactive |
| O=C(NC1CCN(c2cc(C(F)(F)F)ncn2)CC1)c1ccc(F)cc1 | inactive |
| Fc1ccc2oc([C@H]3CCN(C4CCOCC4)C3)nc2c1 | 44.7 µM (active) |
| O=C(c1cnc[nH]1)N1C[C@@H](COCC2CC2)[C@H](c2ccccn2)C1 | inactive |
| CCCCCOC(=O)COc1ccc2c(=O)c(Oc3cccc(C)c3)c(C(F)(F)F)oc2c1 | inactive |
| Cc1ccccc1C(=O)N1CCN(c2ccc([N+](=O)[O-])c(-n3nc(C)c4ccccc4c3=O)c2)CC1 | inactive |
| Cc1cccc(C(=O)N2CCCC(C(=O)N3CCN(c4ccccn4)CC3)CCNC(=O)CC2)c1 (stereo unspecified) | 15.8 µM (active) |
| COc1ccccc1CNC(=O)c1nn(C)c(=O)c2ccccc12 | inactive |
| CCn1ccc2cc(S(=O)(=O)N3CCC(C(=O)NCC4CCCO4)CC3)ccc21 (stereo unspecified) | inactive |
| CN1C[C@@H](NC(=O)c2ccccc2)C[C@H]1c1nc(-c2ccccc2)no1 | inactive |
| CC(=O)N1CCN(C(=O)c2ccc3c(ccn3C)c2)CC1 | inactive |
| O=C(NCc1ccc(Cl)cc1)c1cccn2nccc12 | 35.5 µM (active) |
| COc1ccc(-c2nccc3c(=O)cc(N(C)c4ccccc4)oc23)cn1 | inactive |
| Cc1cccc(-c2cnc3n[nH]c(-c4ccc5c(c4)OCO5)c3n2)c1 | inactive |
| COC(=O)[C@@H](NC(=O)Nc1cc(-c2n[nH]c(=O)c3ccccc23)ccc1C)C(C)C | inactive |
| COc1cc(CNC(=O)Cc2ccc(OC)c(OC)c2)ccn1 | inactive |

| Structure (SMILES) | Potency |
| --- | --- |
| CCN(CC)S(=O)(=O)c1ccc(-c2csc(-c3cccc(OC)c3OC)n2)cc1 | inactive |
| CC1(C(=O)NCC2CCCO2)CCCc2cnc(Nc3ccccc3)nc21 (stereo unspecified) | inactive |
| CCCCCCCCNS(=O)(=O)/C=C/c1cc(C)ccc1CNC(=O)OC(C)(C)C | inactive |
| Cc1noc(C)c1-c1nccc2c(=O)cc(N3CCOCC3)oc12 | 39.8 µM (active) |
| O=C(NC1CCCCC1)c1cc(C2CC2)on1 | inactive |
| COc1ccc(NC(=O)CSc2nccn2-c2cccc(C(F)(F)F)c2)cc1 | inactive |
| O=C(c1ccc2cc[nH]c2n1)N1CCOCC1 | 126 µM (active) |
| CCc1noc(-c2ccn3c(CNC(=O)c4ccco4)nnc3c2)n1 | 28.2 µM (active) |
| CCOc1ccc(CC(=O)N2CCC(C3CCN(C(=O)NC)CC3)C2)cc1 (stereo unspecified) | inactive |
| Cc1ccc2c(Cn3cc(S(=O)(=O)N(C)C)ccc3=O)cc(=O)oc2c1 | inactive |
| Cc1cc(C)c(-c2nc3ncccc3[nH]2)[nH]1 | 35.5 µM (active) |
| O=C(/C=C/c1ccc(Cl)cc1Cl)Nc1ccc(-c2ccccc2)cc1 | inactive |
| COc1ccccc1CC(=O)N1CCc2c(nc3cc(-c4ccccc4Cl)[nH]n3c2=O)C1 | inactive |
| CN(CC(=O)NCCN1CCOCC1)S(=O)(=O)c1ccc(F)cc1 | inactive |
| CSc1ncc(C(=O)NCCCc2ccccc2)c(C)n1 | inactive |
| Cn1cc(-c2cc3n(n2)CCC(=O)N3CC(=O)NC2CCCCC2)c2ccccc21 | inactive |
| Nc1nc(CCCNC(=O)C2NCCc3[nH]cnc32)cs1 (stereo unspecified) | 25.1 µM (active) |
| Cc1c(Cl)cccc1NC(=S)NCCSc1ccc(Cl)cc1 | inactive |

— PubChem BioAssay AID1347165 (National Center for Advancing Translational Sciences (NCATS), 2019)
